{"source": "PubChem BioAssay AID1578", "about": "(Sanford-Burnham Center for Chemical Genomics, 2009)", "note": "Among all 290,000 compounds or so, about 3,000 (1%) were called active. No stated cut-off is given here; in the data, active means inhibition mostly above about 36% (no sharp cut-off); inactive means mostly below about 34%. The full list was thinned out, with actives kept by preference."}
{"experiment": "inhibition of NOD1-driven NF-kB reporter – cell-based, luminescence, uHTS, primary screen (AID 1578);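 further: HEK-293T reporter cells stimulated with the NOD1 agonist gamma-tri-DAP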", "conditions": "NOD1-driven NF-kB luciferase reporter cells, at 4 µM, hits give high values"}
{"smiles": "c1cn(CCCNc2ncnc3sc4c(c23)CCC4)cn1", "inhibition": "29.2% (inactive)"}
{"smiles": "Cn1c(-c2ccccc2)cnc1SCC(N)=O", "inhibition": "0.4% (inactive)"}
{"smiles": "O=C(O)c1cccc(Nc2nc3ccccc3nc2NS(=O)(=O)c2cccs2)c1", "inhibition": "-74.2% (inactive)"}
{"smiles": "COC(=O)N(NC(=O)C(O)(c1ccccc1)c1ccccc1)c1ccc(C)cc1", "inhibition": "-13% (inactive)"}
{"smiles": "O=C(CSc1nc2ccccc2c(=O)n1CCCN1CCOCC1)c1c[nH]c2ccccc12", "inhibition": "41% (inactive)"}
{"smiles": "Cc1ccc(NC(=O)CSc2ncnc3ccccc23)cc1S(=O)(=O)N1CCCCCC1", "inhibition": "31.7% (inactive)"}
{"smiles": "C=CCn1c(=O)c2ccccc2n2c(SC(C)C(N)=O)nnc12", "note": "(stereo unspecified)", "inhibition": "-5.9% (inactive)"}
{"smiles": "NC1=NC(=O)/C(=C/c2cn(CCC(=O)O)nc2-c2ccc(Cl)cc2)S1", "inhibition": "-34.5% (inactive)"}
{"smiles": "COc1cccc(N(C(=O)c2sc(C)nc2C)C(C(=O)NCC2CCCO2)c2ccccc2)c1", "note": "(stereo unspecified)", "inhibition": "-28.5% (inactive)"}
{"smiles": "CCN1CCN(CC(O)COCCOc2ccc(Br)cc2)CC1", "note": "(stereo unspecified)", "inhibition": "-19.1% (inactive)"}
{"smiles": "CCc1cccc2c(C(=O)COC(=O)c3ccc(O)cc3)c[nH]c12", "inhibition": "-17.9% (inactive)"}
{"smiles": "COc1ccc(CNCc2cc(OC)ccc2OC)cc1", "inhibition": "-19.6% (inactive)"}
{"smiles": "Cc1cc(C)nc(NC(=O)/C=C/c2ccc(Cl)cc2Cl)c1", "inhibition": "-58% (inactive)"}
{"smiles": "CCOC(=O)C(=Cc1cn(C)c2ccc(S(=O)(=O)N(C)C)cc12)C(=O)OCC", "inhibition": "29.1% (inactive)"}
{"smiles": "COc1ccc(/C=N\\NC(=O)c2ccccc2)cc1COc1ccc(F)cc1", "inhibition": "39.2% (inactive)"}
{"smiles": "CCN1CCCC1CNC(=O)c1ccc(CS(=O)(=O)c2ccccc2C)o1", "note": "(stereo unspecified)", "inhibition": "4.8% (inactive)"}
{"smiles": "CCCNC(=O)C/C(C)=N/NC(=O)COc1ccc(C)cc1Br", "inhibition": "83.4% (active)"}
{"smiles": "O=Cc1s/c(=N\\S(=O)(=O)c2ccccc2)n(CCCCl)c1Cl", "inhibition": "17.3% (inactive)"}
{"smiles": "COc1ccc(-c2nnc(SCC(=O)c3cc(C)n(Cc4cccs4)c3C)o2)cc1", "inhibition": "-40.4% (inactive)"}
{"smiles": "Cc1ccc(-n2[nH]c(C)c(/C=N/NC(=O)c3cccc([N+](=O)[O-])c3)c2=O)cc1C", "inhibition": "92.8% (active)"}
{"smiles": "COc1ccc2sc(NC(=O)CC(C)C)nc2c1", "inhibition": "-66.7% (inactive)"}
{"smiles": "Cc1ccccc1C(=O)Nc1c(C)[nH]c(=O)[nH]c1=O", "inhibition": "-1.1% (inactive)"}
{"smiles": "COc1ccccc1N1CCN(C(=O)CN2C(=O)C3CCCCC3C2=O)CC1", "note": "(stereo unspecified)", "inhibition": "-30.6% (inactive)"}
{"smiles": "Cc1c(Cl)cccc1NC(=O)Nc1c(C)n(C)n(-c2ccccc2)c1=O", "inhibition": "-22.5% (inactive)"}
{"smiles": "CC(=O)c1cnc(Oc2cc(Cl)ccc2Cl)nc1C", "inhibition": "-14.2% (inactive)"}
{"smiles": "Cc1ccc(N(Cc2cc3ccc(C)cc3[nH]c2=O)C(=O)c2ccco2)cc1", "inhibition": "-4% (inactive)"}
{"smiles": "CC(=O)Nc1ccc(NC(=O)CSc2nc3nc(-c4cccs4)cc(C(F)(F)F)c3c(=O)[nH]2)cc1", "inhibition": "-6.3% (inactive)"}
{"smiles": "COc1ccc(OCC(O)CNC2CCCC2)cc1", "note": "(stereo unspecified)", "inhibition": "5.8% (inactive)"}
{"smiles": "Cc1c(O)nc(SCC(=O)Nc2nccs2)n(-c2ccccc2F)c1=O", "inhibition": "-42.1% (inactive)"}
{"smiles": "CC(=O)NC1=C(NC2CCS(=O)(=O)C2)C(=O)c2ccccc2C1=O", "note": "(stereo unspecified)", "inhibition": "-32.3% (inactive)"}
{"smiles": "CC(C)N(C(=O)COC(=O)c1ccccc1C(=O)c1ccc(Cl)c([N+](=O)[O-])c1)C(C)C", "inhibition": "-13.9% (inactive)"}
{"smiles": "Cc1cc(C)c(C(=O)NC2CCCc3c2cnn3-c2cccc(C)c2C)o1", "note": "(stereo unspecified)", "inhibition": "-10.7% (inactive)"}
{"smiles": "CN(C)S(=O)(=O)N1CCC(Oc2cccc(C(=O)NC3CCOC3)c2)CC1", "note": "(stereo unspecified)", "inhibition": "-17.9% (inactive)"}
{"smiles": "Cc1nc(NCc2ccc3c(c2)OCO3)c2oc3ccccc3c2n1", "inhibition": "15.2% (inactive)"}
{"smiles": "CCCn1c(C)nc2cc(Cl)c(N3CCN(c4nc(-c5ccc(C)cc5)cs4)CC3)cc21", "inhibition": "23.3% (inactive)"}
{"smiles": "Nc1c(-c2ccccc2)c(CSc2nc3ccccc3[nH]2)nn1-c1ccc(Cl)cc1", "inhibition": "70.5% (inactive)"}
{"smiles": "Cc1cc(C)nc(/N=C2/NC(=O)CS2)n1", "inhibition": "11.8% (inactive)"}
{"smiles": "O=S(=O)(c1ccc(F)c(F)c1F)N1CCN(C(=S)NC2CC3CCC2C3)CC1", "note": "(stereo unspecified)", "inhibition": "-22.5% (inactive)"}
{"smiles": "COc1cccc(NC(=O)Nc2nc(SC(C)(C)C)ns2)c1", "inhibition": "40.2% (inactive)"}
{"smiles": "COc1ccc(CCNC(=O)Cn2c(=O)n(-c3cc(F)ccc3F)c(=O)c3sccc32)cc1OC", "inhibition": "-47.6% (inactive)"}
{"smiles": "COC(=O)/C(=N/Nc1ccccc1)N1CCCc2ccccc21", "inhibition": "-10.5% (inactive)"}
{"smiles": "Cc1cc(=O)n(C)c2ccc(S(=O)(=O)N3CCOCC3)cc12", "inhibition": "-9% (inactive)"}
{"smiles": "CCOC(=O)c1c(C)oc2c1c(C=NCCC(=O)O)c(O)c1ccccc12", "inhibition": "-16.5% (inactive)"}
{"smiles": "Cc1ccc(C(=O)c2ccc([N+](=O)[O-])cc2)c(C)c1", "inhibition": "-4.2% (inactive)"}
{"smiles": "Cc1nccn1CCCNC(=O)C1CCC(=O)N(Cc2ccccc2F)C1", "note": "(stereo unspecified)", "inhibition": "-13.5% (inactive)"}
{"smiles": "Cc1ccc(NC(=S)NNc2ncc(C(F)(F)F)cc2Cl)cc1", "inhibition": "36.4% (inactive)"}
{"smiles": "CN1CCN(c2nc3ccccc3nc2C(C#N)C(=O)OC2CCCCC2)CC1", "note": "(stereo unspecified)", "inhibition": "11.4% (inactive)"}
{"smiles": "Cn1cc(CNCc2ccc(OC(F)(F)F)cc2)c(-c2ccc3c(c2)OCCO3)n1", "inhibition": "75.4% (active)"}
{"smiles": "CCc1ccc(N/C(SCc2cccc(F)c2)=C(/C#N)C(=O)NCc2ccco2)cc1", "inhibition": "3.2% (inactive)"}
{"smiles": "O=C(CCC(=O)NC1CCCCCCC1)Nc1nnc(C(F)(F)F)s1", "inhibition": "4.2% (inactive)"}
{"smiles": "COc1ccc(OC)c(NC(=S)NC(=O)c2ccc(Br)o2)c1", "inhibition": "-27.7% (inactive)"}
{"smiles": "CC(=O)N[C@@H](C)C(=O)N1CCN(S(=O)(=O)c2ccc(Cl)cc2)CC1", "inhibition": "-26% (inactive)"}
{"smiles": "CCn1c(-c2ccccc2)c(C(=O)O)c2ccccc21", "inhibition": "-1.6% (inactive)"}
{"smiles": "C(=N\\Nc1nc2ccccc2[nH]1)/c1ccccn1", "inhibition": "59.4% (active)"}
{"smiles": "COc1ccc(N=C2SC(C(=O)Nc3ccc(OC)cc3)CC(=O)N2CCN2CCOCC2)cc1", "note": "(stereo unspecified)", "inhibition": "-18.8% (inactive)"}
{"smiles": "Cc1ccc(C)n1-n1c(C)nc2sc(-c3ccccc3)cc2c1=O", "inhibition": "-14.6% (inactive)"}
{"smiles": "Cc1csc(NC(=O)c2cc3c(s2)CCC3)n1", "inhibition": "5.9% (inactive)"}
{"smiles": "C=C1CCC[C@]2(C)C[C@H]3OC(=O)C(CNCC(OC)OC)[C@H]3CC12", "note": "(stereo partly specified)", "inhibition": "-18% (inactive)"}
{"smiles": "COc1ccc(S(=O)(=O)N(C)c2ccc(C(=O)NC3CCCC3)cc2)cc1", "inhibition": "-11.8% (inactive)"}
{"smiles": "O=C(c1ccc(Cl)cc1)N1CCCCC(Sc2nnc(-c3ccc4c(c3)OCO4)o2)C1=O", "note": "(stereo unspecified)", "inhibition": "57.8% (active)"}
{"smiles": "CCN(CC)C(=O)Oc1ccc2ccccc2c1Cl", "inhibition": "-86.7% (inactive)"}
{"smiles": "COc1ccc(NS(=O)(=O)c2ccc3oc4ccccc4c3c2)cn1", "inhibition": "56.6% (inactive)"}
{"smiles": "CCCCCCn1c(CN2CCCCC2C)nc2c1c(=O)n(C)c(=O)n2C", "note": "(stereo unspecified)", "inhibition": "-20.6% (inactive)"}
{"smiles": "O=C(Nc1ccc(Oc2cccnc2)cc1)C1CCN(Cc2ccc(F)cc2)CC1", "inhibition": "-7.5% (inactive)"}
{"smiles": "COc1ccc(-c2nc3ccccc3s2)cc1", "inhibition": "-35.3% (inactive)"}
{"smiles": "CSC1=C(C#N)C(=O)NC(c2ccc(Cl)cc2)S1", "note": "(stereo unspecified)", "inhibition": "45% (active)"}
{"smiles": "O=c1[nH]cnc2cc(-c3ccc(Br)cc3)sc12", "inhibition": "-63.3% (inactive)"}
{"smiles": "O=C(O)c1[nH]c2ccccc2c1C(c1c(F)cccc1Cl)c1c(C(=O)O)[nH]c2ccccc12", "inhibition": "-43.4% (inactive)"}
{"smiles": "Cc1nn(C)cc1/C=N\\NC(=O)Cc1ccc([N+](=O)[O-])cc1", "inhibition": "-27.7% (inactive)"}
{"smiles": "Cc1cccc(N2CCN(C(=O)c3ccc4nc(-c5ccco5)c(-c5ccco5)nc4c3)CC2C)c1", "note": "(stereo unspecified)", "inhibition": "60.5% (active)"}
{"smiles": "O=S1(=O)CCC(S(=O)(=O)N2CCCCCC2)C1", "note": "(stereo unspecified)", "inhibition": "98.1% (active)"}
{"smiles": "O=C(O)c1cccc(COc2ccccc2Cl)c1", "inhibition": "97.2% (inactive)"}
{"smiles": "Cc1cc(=O)n2[nH]c(C)c(-c3ccccc3)c2n1", "inhibition": "-4.2% (inactive)"}
{"smiles": "Cn1c(Cl)cnc1C1CC(=O)c2cc(Cl)ccc2O1", "note": "(stereo unspecified)", "inhibition": "76.3% (active)"}
{"smiles": "Cn1ncc(Br)c1C(=O)N/N=C/c1cccc(OC2CSC2)c1", "inhibition": "60.4% (active)"}
{"smiles": "CCCc1nnc(SCC(=O)O)n1CC", "inhibition": "-9.2% (inactive)"}
{"smiles": "O=C(C1COc2ccccc2O1)N1CCCC1", "note": "(stereo unspecified)", "inhibition": "9.4% (inactive)"}
{"smiles": "O=C(Cc1cccs1)Nc1nc2ccccc2s1", "inhibition": "-32.2% (inactive)"}
{"smiles": "CCC(=O)Nc1cc2nn(-c3ccc(OC)cc3)nc2cc1C", "inhibition": "-20% (inactive)"}
{"smiles": "O=C(NC1=NCCS1)C12CC3CC(CC(C3)C1)C2", "inhibition": "-23.8% (inactive)"}
{"smiles": "O=c1c2cc(Br)ccc2nc(-c2ccccc2)n1O", "inhibition": "6.1% (inactive)"}
{"smiles": "Oc1ccccc1CNc1ccc2c(c1)OCCO2", "inhibition": "-47.1% (inactive)"}
{"smiles": "CCOc1cc(NC(=O)CCl)c(OCC)cc1NC(=O)CCl", "inhibition": "71.2% (active)"}
{"smiles": "Cn1ncc2c(O/N=C(\\N)c3ccc(C(F)(F)F)cc3)ncnc21", "inhibition": "-5.2% (inactive)"}
{"smiles": "Cc1ccc(/C=C2\\SC(=S)N(CCC(=O)NNC(=O)c3ccccc3O)C2=O)cc1", "inhibition": "-24.7% (inactive)"}
{"smiles": "CC(C)(C)c1ccc(NC(=O)COc2ccc(-n3ccnc3)cc2)cc1", "inhibition": "74.6% (active)"}
{"smiles": "O=C(CCl)N(c1ccccc1)C1CCCCC1", "inhibition": "34.4% (inactive)"}
{"smiles": "CCC(C)[C@H](NC(=O)Nc1ccccc1F)C(=O)O", "note": "(stereo partly specified)", "inhibition": "-12.6% (inactive)"}
{"smiles": "Cc1ccc(NC(=O)CN2C(=O)S/C(=C\\c3ccc(C(=O)O)cc3)C2=O)cc1", "inhibition": "-12.7% (inactive)"}
{"smiles": "CC(C)(C)C(=O)NC(=S)Nc1sc2c(c1C#N)CCCCC2", "inhibition": "-10.7% (inactive)"}
{"smiles": "CCOC(=O)CC1C(=O)NCCN1c1nc2ccc(C)cn2c(=O)c1/C=C1\\SC(=S)N(CC(C)C)C1=O", "note": "(stereo unspecified)", "inhibition": "3.2% (inactive)"}
{"smiles": "Cc1ccc(NC(=O)c2cc3c(s2)CCCC3)cc1", "inhibition": "-69.9% (inactive)"}
{"smiles": "Cc1ccc(C)c(C(=O)CN2C(=O)c3ccccc3C2=O)c1", "inhibition": "56.5% (active)"}
{"smiles": "Cc1ccc(-c2cn(-c3ccccc3)c(=S)[nH]2)cc1C", "inhibition": "23.4% (active)"}
{"smiles": "CCCc1ccc(-c2ccc(/C=C/C(=O)O)cc2)nc1", "inhibition": "76.4% (active)"}
{"smiles": "CCOC(=O)c1c(N)sc2c(OCC)c(Br)ccc12", "inhibition": "-11.3% (inactive)"}
